PubChem BioAssay (Tox21)
“And” between values parts separate entries of the source, which are not always exact repeats. Equal values may be shown once. Records with an inconclusive call do not appear. The source holds several records for some structures; these can differ, active in one and inactive in another. The source made the active and inactive calls. Calls come from the whole dose curve; as a rule, active = well fitted cell-killing curve with a large enough effect in the repeat runs; inconclusive = weak or mixed curves, or effect the other way; inactive = flat fitted curve, though single readings scatter.

test: qHTS RealTime-Glo MT Cell Viability Assay in HepG2 cells - 40 hour (AID 1224870); details: RealTime-Glo luminescence; series mostly up to 76.8 µM; activity change, negative = cytotoxic: at the top concentration; note: nearly all actives have a fitted effect of over 50% in size
Source text: National Center for Advancing Translational Sciences [NCATS]
NIH Chemical Genomics Center [NCGC]
U.S. Environmental Protection Agency [EPA]
National Institutes of Environmental Health Sciences [NIEHS]
National Toxicology Program [NTP]
U.S. Food and Drug Administration [FDA]
Measure of cell viability is critical in the cell-base assay. Analysis of cell viability is necessary for the characterization of cell responses to cytotoxic drugs and environmental stress. A RealTime-Glo MT Cell Viability Assay to monitor cell viability in real time of continues cell culture during 40 hours of compound treatment was used to screen Tox21 10K library compounds in HepG2 cells. The RealTime-Glo MT Cell Viability Assay is a nonlytic, homogeneous, bioluminescent method to measure cell viability in real time using a simple, plate-based method. The assay involves adding NanoLuc luciferase and a cell-permeant prosubstrate to cells in culture. Viable cells reduce the proprietary prosubstrate to generate a substrate for NanoLuc luciferase. This substrate diffuses from cells into the surrounding culture medium, where it is rapidly used by the NanoLuc Enzyme to produce a luminescent signal. The signal correlates with the number of viable cells, making the assay well suited for cytotoxicity studies.
Tox21 Assay Protocol Summary:
The mixture of HepG2 cell suspension and reagents were dispensed at 600cells/6 ul/well in 1536-well tissue culture treated black solid bottom plates using a Multidrop dispenser. After the assay plates were incubated at a 37 C/5% CO2 incubator for 5 hours, 23 nL of compounds dissolved in DMSO, positive and negative controls was transferred to the assay plate by a pintool work station. The plates were incubated at 37 C for 40 hours. The luminescence intensity were measured at 0h, 8h, 16h, 24h, 32h and 40h time points using ViewLux plate reader during compound treatment.
% is set by controls: 0 for no effect and ±100 for the full control effect; potency is the fitted concentration of half-maximal effect.

| Structure (SMILES) | activity change, negative = cytotoxic | Potency |
| --- | --- | --- |
| CSC(=O)c1c(C(F)F)nc(C(F)(F)F)c(C(=O)SC)c1CC(C)C | -5.18% (inactive) |  |
| c1cc[n+]2c(c1)-c1cccc[n+]1CC2 | 0.326% [at 35.3 µM] (inactive) |  |
| CNC(=O)O/N=C(\C)C(C)S(C)(=O)=O (stereo not given) | -7.56% [at 725 µM] (inactive) |  |
| COP(=S)(OC)Oc1nc(Cl)c(Cl)cc1Cl | 0.9% (inactive) |  |
| O=S1(=O)OCC2C(CO1)C1(Cl)C(Cl)=C(Cl)C2(Cl)C1(Cl)Cl (stereo not given) | -19% (inactive) |  |
| Nc1ccc(Cl)cc1C(=O)c1ccccc1F | -8.92% [at 35.3 µM] (inactive) |  |
| COCCC#N | -3.91% (inactive) |  |
| O=P(Cl)(Cl)Cl | -3.28% (inactive) |  |
| CCO/N=C(\CC)C1=C(O)CC(c2c(C)cc(C)cc2C)CC1=O (stereo not given) | -1.36% (inactive) |  |
| BrCCCBr | 4.94% (inactive) |  |
| CC(C)Br | -3.98% (inactive) |  |
| CC(=O)O.CC(=O)O.CC(=O)O.CC(=O)O.CC(=O)O.CC(=O)O.CC(=O)O.O.O.[Cr].[Cr].[Cr] | -0.0585% (inactive) |  |
| [Cl-].[Cl-].[Cl-].[Yb+3] | -2.56% (inactive) |  |
| COC(=O)N(OC)c1ccccc1COc1ccn(-c2ccc(Cl)cc2)n1 | -16.8% (inactive) |  |
| Oc1ccc(Cl)c(Cl)c1 | -0.286% (inactive) |  |
| ClC1=C(Cl)[C@]2(Cl)[C@H]3[C@H]([C@@H]4C=C[C@H]3C4)[C@@]1(Cl)C2(Cl)Cl | -14% (inactive) |  |
| CC(C)C(Nc1ccc(C(F)(F)F)cc1Cl)C(=O)OC(C#N)c1cccc(Oc2ccccc2)c1 (stereo not given) | 2.42% (inactive) |  |
| Cc1ccn2nc(S(=O)(=O)Nc3c(F)cccc3F)nc2n1 | 2.57% (inactive) |  |
| CCCCCCCc1ccc(O)cc1 | -13.8% (inactive) |  |
| NC(=O)C(Cl)Cl | 1.26% (inactive) |  |

| Structure (SMILES) | activity change, negative = cytotoxic | Potency |
| --- | --- | --- |
| CC(=O)C(Cl)C(=O)N(C)C (stereo not given) | 0.681% (inactive) |  |
| CN1C2CCC(C)(C)C1CC(OC(=O)C(O)(c1cccs1)c1cccs1)C2 (stereo not given) | 1.13% [at 35.3 µM] (inactive) |  |
| CCCCCCC[CH2][Sn]([Cl])([Cl])[CH2]CCCCCCC | -5.39% (inactive) |  |
| Clc1cc(Cl)c(-c2cc(Cl)c(Cl)cc2Cl)cc1Cl | 2.96% [at 35.3 µM] (inactive) |  |
| CC[N+]1(CC)CCC(OC(=O)C(O)(c2ccccc2)c2ccccc2)C1 (stereo not given) | 1.32% [at 35.3 µM] (inactive) |  |
| CN=C=O | -4.4% (inactive) |  |
| Nc1nc(N)c(N)c(N)n1 | 5.06% (inactive) |  |
| CCCC[N+]1(C)CCCC1 (tested in a mixture with another compound) | -1.55% (inactive) |  |
| C=CC(=O)[O][Sn]([CH2]CCC)([CH2]CCC)[CH2]CCC |  | 389 nM (active) |
| CC(O)C(=O)[O][Hg][c]1ccccc1 (stereo not given) |  | 2750 nM (active) |
| C=CCOC(=O)c1ccccc1N | -4.06% (inactive) |  |
| CC1(C)[C@H](/C=C2\CCSC2=O)[C@@H]1C(=O)OCc1coc(Cc2ccccc2)c1 | -12.8% (inactive) |  |
| c1ccc2nc(N3CCNCC3)ccc2c1 | -4.43% [at 35.3 µM] (inactive) |  |
| CC1CCCC1 | 10.1% (inactive) |  |
| C=CC(=C)C | 1.9% (inactive) |  |
| CN | 0.943% (inactive) |  |
| CC(Cc1ccc(O)cc1)NCC(O)c1cc(O)cc(O)c1 (stereo not given) | 8.02% [at 35.3 µM] (inactive) |  |
| O=C(N[C@H]1N=C(c2ccccc2F)c2cccc3c2N(CC3)C1=O)c1cc2ccccc2[nH]1 | -13.5% [at 35.3 µM] (inactive) |  |
| CC(Cc1ccc2c(c1)OCO2)NO (stereo not given) | -0.224% (inactive) |  |
| CCCCCCCCCCCCCCn1cc[n+](C)c1 |  | 21.9 µM (active) and 34.3 µM (active) and inactive |
